SKKanGAS inh = SKKanGAS growth inhibition; S. pyogenes SKKanGAS, kanamycin growth, BacTiter-Glo, 6 h; inhibition, % at 7.5 µM; 300,000 compounds, 1.3% hits;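 active = mean replicate score, as percent of positive control median, at least 50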;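 note: strain carries kanamycin resistance gene driven by streptokinase promoter and grows in 40 µg/ml kanamycin; loss of luminescence reflects streptokinase promoter inhibition or plain growth inhibition; 0% = median of DMSO wells and 100% = positive control at its reference dose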
PfHsp90 yeast 2 = growth inhibition of yeast expressing Plasmodium Hsp90 | inhibition, % at 9.4 µM | 310,000 compounds, 0.32% hits | AID 504621 | S. cerevisiae expressing PfHsp90, BacTiter-Glo ATP, 48 h; yeast lacking PDR1 and PDR3 efflux regulators;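 active = every replicate shows inhibition above about 80%, whatever the replicate mean, limit read from the data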;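 note: 0% = DMSO neutral controls and 100% = 20 µM radicicol positive controls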
tim23-1 inh = tim23-1 yeast growth inhibition | 330,000 compounds, 1.3% hits | S. cerevisiae tim23-1 growth, BacTiter-Glo luminescence, 24 h | inhibition, % at 20 µM | AID 463212;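 active = growth inhibition of the mutant yeast at or above 50%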;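 note: temperature-sensitive mutant grown at 25 °C; plate controls were DMSO-treated mutant yeast for no effect and medium wells lacking yeast for full effect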
TIM10 inh = inhibits growth of TIM10 yeast strain; S. cerevisiae TIM10 strain growth, BacTiter-Glo luminescence, 24 h; 330,000 compounds, 1.4% hits; inhibition, % at 10 µM;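 active = inhibition of 40% or more at the single tested concentration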;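 note: wild-type TIM10 isogenic control strain grown at permissive 25 °C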
tim10-1 inh = tim10-1 yeast growth inhibition. inhibition, % at 20 µM. S. cerevisiae tim10-1 ts strain growth, BacTiter-Glo, 24 h. 330,000 compounds, 2.2% hits;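 active = inhibition of at least 40%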;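 note: mutant grown at 25 °C; 0% = DMSO wells with yeast and 100% = wells holding no yeast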
tim10-1 confirm = tim10-1 yeast growth inhibition, confirmed; shares compounds with tim10-1 inh; S. cerevisiae tim10-1 ts strain growth, BacTiter-Glo, 24 h; inhibition, % at 20 µM; 7,400 compounds, 56% hits;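 active = inhibition of yeast growth at or above a set limit in either of two repeat tests at 20 µM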;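 note: tim10-1 mutant grown at permissive 25 °C to find synthetic lethal compounds; 0% = DMSO yeast wells and 100% = medium wells without yeast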
* marks the source's active call; other numbers are inactive results; / = no result shown. Compounds with a hit are over-represented: about 4.4% of the library has one in this group of screens.

SMILES	SKKanGAS inh	PfHsp90 yeast 2	tim23-1 inh	TIM10 inh	tim10-1 inh	tim10-1 confirm
CC(=O)c1ccc(-c2c(C)cc3oc(=O)cc(-c4ccccc4)c3c2C)cc1	/	-47	26	-15	10	/
O=S(=O)(NCc1ccccc1)c1ccc(Cl)cc1	7	-27	35	28	31	/
COc1ccc(C2(OC)Oc3cc(OC)ccc3C(=O)C2(O)OC)cc1 (centres undefined)	/	9	/	/	/	/
COc1cccc(/C=N/Nc2nc(Nc3ccccc3)nc(-n3nc(C)cc3C)n2)c1O	98*	/	42	14	45*	27
COCCn1c(-c2ccc(OC)cc2)cnc1SCC(=O)Nc1cccc2ccccc12	-8	3	26	-9	45*	9
COC(=O)c1cccc(CSc2nc(-c3ccccc3)c(C#N)c(=O)[nH]2)c1	35	16	28	18	47*	8
CN(CCNC(=O)C1CCN(c2ncnc3c2nc2n3CCCCC2)CC1)Cc1ccccc1	5	-5	-14	-14	-1	/
CC1=Nc2cc(C(=O)N3CCCCC3)ccc2Sc2ccc(C)cc21	8	20	32	10	45*	0
Nc1c(C(=O)NCc2ccc(Cl)cc2)sc2nc3c(c(C(F)(F)F)c12)CCC3	28	/	30	4	46*	26
CN1/C(=C\C(=O)c2ccco2)c2ccccc2CC1(C)C	0	-13	30	1	47*	16
CN1C(c2ccccc2)CCOS1(=O)=O (centres undefined)	-4	-9	-6	-2	-16	/
CC(/C=N/Nc1nc(C)cc(C)n1)=C\c1ccc(C(C)C)cc1	-5	8	39	20	46*	35*
CCCOc1ccc(C(=O)N2CCN(c3ccc(N)cc3Cl)CC2)cc1	1	21	42	33	48*	35*
COc1cccc(N=Nc2ccc3ccccc3c2O)c1	19	0	32	13	46*	31*
COc1ccc(NCc2nc3ccccc3n2CCOc2ccc(C)cc2)cc1	12	5	49	17	50*	29
CCCCCCC(=O)N(O)C1CC(=O)N(c2ccc(Cl)cc2)C1=O (centres undefined)	4	110*	37	12	24	/
Cc1ccc(C2=N/C(=C\c3cccs3)C(=O)N2Nc2ccccc2)cc1	1	-47	40	16	29	/
COc1ccc(OC)c(NC(=O)/C=C/c2ccc(S(=O)(=O)N3CCOCC3)cc2)c1	/	-24	20	20	25	/
CCC(=O)c1ccc(OCc2cn(CC(=O)c3ccc(O)cc3)nn2)cc1	/	22	/	/	/	/
COCCCn1cnnc1SC(C)C(=O)Nc1ccc(S(=O)(=O)N2CCOCC2)cc1 (centres undefined)	/	-15	0	-9	-5	/
Fc1ccc(CNC(=S)Nc2cccc(C(F)(F)F)c2)cc1	5	-8	31	40	51*	43*
OC[C@@H]1[C@@H](c2ccc(Cl)cc2)C(c2cccc(Cl)c2)=NN1c1ccccc1	/	-26	49	17	20	/
CC(C)(C)C(=O)Nc1cccc(-c2nc3ccccc3c(=O)o2)c1	11	-5	37	25	40*	48*
O=C(c1ccc(Cl)cc1)N1CCN(S(=O)(=O)/C=C/c2ccccc2)CC1	/	-10	42	20	46*	22
CCCC(=O)Nc1nc2ccc(C(=O)OCC)cc2s1	-1	-11	22	10	21	/
SMILES	SKKanGAS inh	PfHsp90 yeast 2	tim23-1 inh	TIM10 inh	tim10-1 inh	tim10-1 confirm
CCOC(=O)C1=C(C)NC(C)=C(C(=O)OC)C1c1cccc([N+](=O)[O-])c1 (centres undefined)	-5	11	23	12	16	/
C=C(C1=CCN(S(=O)C(C)(C)C)[C@@H]1CCO)c1ccccc1 (some centres undefined)	/	10	/	/	/	/
O=C(c1cc(-c2cccnc2)nc2ccc(Br)cc12)N1CCN(c2ncccn2)CC1	2	-18	44	28	46*	18
Cc1cccc(C)c1OCCOC(=O)c1n[nH]c2ccccc12	5	-36	46	38	26	/
CCOC(=O)N1CCC(NC(=O)c2ccc3c(c2)N=C(C)c2c(C)ccc(C)c2S3)CC1	9	-17	45	22	44*	3
C=CCN1C(=O)c2ccc(C(=O)N(CC)CC(=O)Nc3c(F)cccc3F)cc2C1=O	0	/	-2	2	-8	/
CC(=O)c1cccc(NC(=O)CN2C(=O)NC(C)(c3ccc4c(c3)OCCCO4)C2=O)c1 (centres undefined)	/	11	9	4	14	/
COc1ccc(C2=NN(C(=O)c3cccs3)C(c3ccccc3O)C2)cc1 (centres undefined)	41	-10	24	20	15	/
CCOC(=O)CSc1nc(N)c(C#N)c(-c2ccc(OCC)cc2)c1C#N	3	-7	4	6	6	/
CCOc1ccc(S(=O)(=O)N2CCN(C(=O)c3ccncc3)CC2)cc1	-10	-7	-7	-3	2	/
O=C(COC(=O)c1ccccc1[N+](=O)[O-])Nc1nnc(-c2ccccc2)o1	0	/	13	1	6	/
CC1(C)CC[C@]2(C(=O)O[C@@H]3O[C@H](CO)[C@@H](O)[C@H](O)[C@H]3O)CC[C@]3(C)C(=CCC4[C@@]5(C)CC[C@H](O[C@@H]6O[C@H](C(=O)O)[C@@H](O[C@H]7OC[C@@H](O)[C@@H](O)[C@@H]7O)[C@H](O)[C@H]6O)C(C)(C)C5CC[C@]43C)[C@@H]2C1 (some centres undefined)	/	-7	14	-7	6	/
CCCN(CCC)C(=O)C(c1ccccc1)C1(O)CCCCC1 (centres undefined)	/	-15	/	/	/	/
O=C(O)COc1ccccc1C(Nc1ccccn1)c1cc(Cl)c2cccnc2c1O (centres undefined)	-3	11	9	-3	17	/
Cc1ncc(CC(=O)n2cc(C(=O)c3cc(F)ccc3O)cn2)s1	-1	13	22	21	13	/
CC1Cc2ccccc2N1C(=O)CSc1nnnn1Cc1ccccc1 (centres undefined)	4	3	39	38	60*	45*
O=C(Nc1ccc(Br)cn1)c1ccc(Br)s1	-7	12	27	10	3	/
O=C(COC(=O)c1ccccc1C(=O)c1ccccc1)Nc1ccc(SC(F)F)cc1	0	-26	39	40	41*	31*
Cc1cc(C)cc(NC(=S)NCc2ccc3[nH]c4c(c3c2)CCCC4)c1	18	-25	39	35	41*	26
Cc1ccc(NC(=O)C(C)OC(=O)COc2cccc(C(F)(F)F)c2)cc1 (centres undefined)	/	6	20	-36	9	/
C[C@@]12CCC=C[C@H]1[C@H](c1ccc3ccccc3c1)N(Cc1ccccc1)C2=O	69*	26	12	13	52*	53*
O=C(Oc1cc2oc(=O)c3c(c2cc1Cl)CCCC3)c1cccs1	31	-4	31	23	43*	17
CCCCC(=O)Nc1nc2ccc(C(=O)OC)cc2s1	6	-25	29	35	46*	20
CCOC(=O)c1ccc2nc(NC(=O)c3ccco3)sc2c1	37	10	41	40	41*	26
O=C(c1ccccn1)N1CCN(S(=O)(=O)c2ccccc2)CC1	-5	/	6	9	18	/
Cc1ccc(-c2ccc(/C=N\n3cnnc3)o2)c(Br)c1	-1	-10	40	31	26	/

Assay outcomes as filed in PubChem BioAssay.
